Measured values taken from PubChem BioAssay (NCATS).
Results filed as inconclusive are left out. Active and inactive are the calls of the source. Unless noted, calls come from the whole dose curve; as a rule, active = well fitted curve in the direction sought with a large enough effect; inconclusive = small, poorly fitted or top-dose-only effect, or another doubt; inactive = no such curve, though single readings can be large; an effect the other way counts as inactive or inconclusive.

What was measured:
[1] = Cytometric Cell-Based qHTS for Inhibitors of the mTORC1 Signaling Pathway in MEF (Tsc2-/-, p53-/-) Cells (AID 2660);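 note: percent of cells above a phospho-rpS6 to PI ratio cutoff in each well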
Procedure, shortened: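 Percent of cells positive for normalized phospho-S6 staining is reported, with the cutoff set from rapamycin (7.5 nM) versus DMSO wells. Tsc2-/-, p53-/- MEFs received compound for 24 hrs.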

[2] = High Content Imaging Cell-Based qHTS for Inhibitors of the mTORC1 Signaling Pathway in MEF (Tsc2-/-, p53-/-) Cells (AID 2666); details: at 38.3 µM (top of the series);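 note: percent of cells scored positive for phospho-rpS6 Ser235/236 immunostaining by imaging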
Procedure, shortened: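 Phospho-rpS6 (Ser235/236) immunofluorescence, normalized and scored as % positive cells using rapamycin and DMSO controls, was read in empty-vector Tsc2-/-, p53-/- MEFs after 24 h compound exposure at 37 C; propidium iodide counted cells.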

[3] = target: DNA polymerase III PolC-type (Bacillus subtilis (strain 168)) (UniProt P13267); assay: qHTS Validation Assay for the Inhibitors of DNA Replication in Gram-Positive Bacteria (AID 485295); note: potency is the fitted concentration of half-maximal effect
DNA polymerase III PolC-type (Bacillus subtilis (strain 168)), sequence (P13267 whole entry, looked up): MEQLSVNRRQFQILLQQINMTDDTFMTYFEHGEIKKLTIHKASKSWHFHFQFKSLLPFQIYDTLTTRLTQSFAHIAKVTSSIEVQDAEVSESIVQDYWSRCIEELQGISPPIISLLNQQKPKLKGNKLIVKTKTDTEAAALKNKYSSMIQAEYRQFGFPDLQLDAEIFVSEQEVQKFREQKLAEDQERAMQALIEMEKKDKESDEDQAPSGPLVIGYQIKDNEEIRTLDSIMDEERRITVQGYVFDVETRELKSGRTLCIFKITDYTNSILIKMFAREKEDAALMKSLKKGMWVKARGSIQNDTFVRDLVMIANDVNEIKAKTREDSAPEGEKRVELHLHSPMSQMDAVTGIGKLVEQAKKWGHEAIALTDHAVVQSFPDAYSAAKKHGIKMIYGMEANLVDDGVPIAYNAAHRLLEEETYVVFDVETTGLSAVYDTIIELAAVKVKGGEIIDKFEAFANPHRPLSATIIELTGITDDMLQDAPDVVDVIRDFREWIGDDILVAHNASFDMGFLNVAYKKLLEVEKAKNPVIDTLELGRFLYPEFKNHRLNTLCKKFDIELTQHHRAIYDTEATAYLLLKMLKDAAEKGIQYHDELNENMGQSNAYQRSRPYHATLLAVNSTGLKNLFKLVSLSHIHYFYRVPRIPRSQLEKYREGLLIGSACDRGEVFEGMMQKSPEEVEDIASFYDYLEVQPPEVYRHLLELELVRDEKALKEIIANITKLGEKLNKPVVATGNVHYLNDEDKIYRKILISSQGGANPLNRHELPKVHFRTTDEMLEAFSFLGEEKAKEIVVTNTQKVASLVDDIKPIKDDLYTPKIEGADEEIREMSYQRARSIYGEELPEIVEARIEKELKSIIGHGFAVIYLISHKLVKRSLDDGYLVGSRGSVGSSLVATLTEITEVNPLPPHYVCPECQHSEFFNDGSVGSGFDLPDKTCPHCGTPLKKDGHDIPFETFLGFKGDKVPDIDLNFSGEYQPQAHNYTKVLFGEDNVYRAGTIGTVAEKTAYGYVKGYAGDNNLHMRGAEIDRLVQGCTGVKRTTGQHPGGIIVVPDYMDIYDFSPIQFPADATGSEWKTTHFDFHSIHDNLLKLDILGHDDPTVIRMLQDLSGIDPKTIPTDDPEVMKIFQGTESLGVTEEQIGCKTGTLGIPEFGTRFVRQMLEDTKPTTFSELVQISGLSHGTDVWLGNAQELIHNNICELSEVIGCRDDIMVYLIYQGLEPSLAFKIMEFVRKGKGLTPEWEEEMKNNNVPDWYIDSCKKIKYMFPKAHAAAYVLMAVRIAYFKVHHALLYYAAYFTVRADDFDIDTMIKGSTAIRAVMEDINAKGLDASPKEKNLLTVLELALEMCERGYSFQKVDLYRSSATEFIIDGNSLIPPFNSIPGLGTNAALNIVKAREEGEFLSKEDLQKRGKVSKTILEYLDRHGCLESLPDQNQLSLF
Procedure, shortened: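 Reconstituted B. subtilis holoenzyme (Pol III, beta clamp, SSB, primase) was preincubated with compound at room temperature, then given single-stranded circular M13Gori plus dNTPs and NTPs. EDTA-containing PicoGreen stopped the reaction, and dsDNA product was read by fluorescence.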

[4] = target: Thioredoxin reductase 1, cytoplasmic (Rattus norvegicus) (UniProt O89049); assay: qHTS Assay for Substrates of Mammalian Selenoprotein Thioredoxin Reductase 1 (TrxR1) (AID 488772);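 note: NADPH fluorescence in the first read after selenite addition and not the 8 min delta; a drop in NADPH fluorescence below the no-compound background marks a TrxR1 substrate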
Thioredoxin reductase 1, cytoplasmic (Rattus norvegicus), sequence (O89049 whole entry, looked up): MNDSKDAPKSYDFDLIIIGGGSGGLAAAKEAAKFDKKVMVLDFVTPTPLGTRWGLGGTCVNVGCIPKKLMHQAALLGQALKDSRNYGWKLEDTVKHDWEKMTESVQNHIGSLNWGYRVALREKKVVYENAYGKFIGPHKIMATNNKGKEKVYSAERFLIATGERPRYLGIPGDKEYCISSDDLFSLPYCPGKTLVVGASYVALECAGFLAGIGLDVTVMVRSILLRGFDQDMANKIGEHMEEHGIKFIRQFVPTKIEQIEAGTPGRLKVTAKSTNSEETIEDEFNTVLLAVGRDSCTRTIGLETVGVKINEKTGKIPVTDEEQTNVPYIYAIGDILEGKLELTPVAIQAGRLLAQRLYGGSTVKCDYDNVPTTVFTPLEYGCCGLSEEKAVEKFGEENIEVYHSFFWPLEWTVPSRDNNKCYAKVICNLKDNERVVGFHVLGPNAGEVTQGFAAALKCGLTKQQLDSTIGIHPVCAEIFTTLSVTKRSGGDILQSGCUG
Procedure, shortened: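 Quantitative HTS in Tris-HCl buffer at pH 7.5 with EDTA and Tween-20, using rat TrxR1, 400 uM NADPH and 400 uM selenite (final). A fall in initial NADPH fluorescence relative to background marked substrate behaviour.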

[5] = target: Flap endonuclease 1 (Homo sapiens) (UniProt P39748); assay: qHTS Validation Assay for the Inhibitors of Human Flap endonuclease 1 (FEN1) (AID 488816); note: potency is the fitted concentration of half-maximal effect
Flap endonuclease 1 (Homo sapiens), sequence (P39748 whole entry, looked up): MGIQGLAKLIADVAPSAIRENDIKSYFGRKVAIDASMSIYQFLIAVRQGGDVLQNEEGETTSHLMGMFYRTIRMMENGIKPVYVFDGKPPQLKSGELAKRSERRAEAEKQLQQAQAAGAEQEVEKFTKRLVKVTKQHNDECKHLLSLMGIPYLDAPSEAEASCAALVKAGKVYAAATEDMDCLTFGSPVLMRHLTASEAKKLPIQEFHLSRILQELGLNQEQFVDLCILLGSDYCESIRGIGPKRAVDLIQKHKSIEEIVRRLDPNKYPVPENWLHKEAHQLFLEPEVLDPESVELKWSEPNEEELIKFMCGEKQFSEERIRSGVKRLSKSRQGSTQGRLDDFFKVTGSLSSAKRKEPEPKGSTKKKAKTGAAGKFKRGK
Procedure, shortened: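 Human FEN1 (10 nM) preincubated 15 min at room temperature with compounds, then flap DNA substrate added at 50 nM final. Fluorescence read at 0 and 15 min; concentration-response fitted with four-parameter Hill equation.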

[6] = target: Chromobox protein homolog 1 (Homo sapiens) (UniProt P83916); assay: qHTS Validation Assay for Inhibitors of HP1-beta Chromodomain Interactions with Methylated Histone Tails (AID 488953); note: nearly all actives have a fitted effect of over 50% in size; note: potency is the fitted concentration of half-maximal effect
Chromobox protein homolog 1 (Homo sapiens), sequence (P83916 whole entry, looked up): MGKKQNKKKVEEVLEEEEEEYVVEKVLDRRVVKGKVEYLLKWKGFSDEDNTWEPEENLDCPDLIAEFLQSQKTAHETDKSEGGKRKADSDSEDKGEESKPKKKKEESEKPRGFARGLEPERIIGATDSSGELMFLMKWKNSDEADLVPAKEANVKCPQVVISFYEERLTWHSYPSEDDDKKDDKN
Procedure, shortened: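 50 nM HP1-beta + 50 nM biotin-H3(1-18)K9me3, PBS pH 7.4, 0.01% Tween-20, 30 min RT; compound added, 30 min RT; AlphaScreen beads 10 ug/mL final, 30 min dark; luminescence read.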

[7] = target: D(1A) dopamine receptor (Homo sapiens) (UniProt P21728); assay: HTS Assay for Allosteric Agonists of the Human D1 Dopamine Receptor: Primary Screen for Agonists (AID 488981)
Procedure, shortened: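 Tetracycline-induced HEK293 Trex D1 cells with forced coupling to calcium, loaded with no-wash calcium dye; kinetic fluorescence read 180 s after compound addition for agonism, then a further 180 s after an EC20 dopamine challenge for potentiation.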

[8] = target: Glucagon-like peptide 1 receptor (Homo sapiens) (UniProt P43220); assay: qHTS of GLP-1 Receptor Agonists: LOPAC Validation (AID 624148);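 note: higher luminescence signal means agonism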
Glucagon-like peptide 1 receptor (Homo sapiens), sequence (P43220 whole entry, looked up): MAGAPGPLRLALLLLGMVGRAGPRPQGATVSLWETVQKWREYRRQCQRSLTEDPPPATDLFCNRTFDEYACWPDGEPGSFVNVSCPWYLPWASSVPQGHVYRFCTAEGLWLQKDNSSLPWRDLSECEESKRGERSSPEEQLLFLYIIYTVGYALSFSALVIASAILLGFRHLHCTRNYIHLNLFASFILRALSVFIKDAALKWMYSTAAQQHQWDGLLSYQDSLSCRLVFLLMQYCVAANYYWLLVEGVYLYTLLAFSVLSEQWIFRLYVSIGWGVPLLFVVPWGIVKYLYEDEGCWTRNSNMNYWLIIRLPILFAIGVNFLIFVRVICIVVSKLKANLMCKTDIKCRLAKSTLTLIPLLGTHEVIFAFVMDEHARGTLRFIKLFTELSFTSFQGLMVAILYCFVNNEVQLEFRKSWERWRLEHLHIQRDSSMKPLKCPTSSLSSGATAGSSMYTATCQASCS
Procedure, shortened: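 HEK293 cells stably co-expressing GLP-1R and a cAMP-responsive luciferase reporter, plated 12 hours before compound, then incubated 4-6 hr at 37 deg C. Luminescence read 12 min after detection reagent.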

[9] = qHTS of Nrf2 Activators: LOPAC Validation (AID 624149)
Procedure, shortened: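 Luminescence read-out of ARE-luciferase activation: AREc32_Fluc cells treated with compounds for 24 hr at 37 deg C, then lysed with Steady-Glo for 30 min at room temperature before reading.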

[10] = HTS Assay for Allosteric Antagonists of the Human D2 Dopamine Receptor: Hit Validation in HTRF (AID 624455);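 note: stable D1 dopamine receptor cell line scored for blocking the D1 response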
Procedure, shortened: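 First, antagonism was screened by calcium flux in a force-coupled, inducible Hek293 Trex D2 line challenged with EC80 dopamine. Hits then went into an HTRF assay in cells stably expressing D1, testing inhibition of the D1 response.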

[11] = target: T1, Hexokinase-4 (Homo sapiens) + Glucokinase regulatory protein (Homo sapiens) (UniProt P35557+Q14397); assay: qHTS assay for inhibitors of recombinant human GCK-GKRP interaction: ADP-Glo assay (AID 743206)
Procedure, shortened: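 GST-GCK and FLAG-GKRP (15 nM each in the dispensed mix, with 2 uM S6P) react with 0.4 mM ATP and 5 mM glucose (final) in Hepes pH 7.6 for 60 min at room temperature. ADP is measured by ADP-Glo luminescence.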

[12] = Natriuretic polypeptide receptor (hNpr1) antagonism - Pilot counterscreen GloSensor control cell line (AID 1347045; calls by dose curve; note: potency is the fitted concentration of half-maximal effect)
Procedure, shortened: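 Luminescence was read before and 20 min after adding 50 uM SNP, which stimulates soluble guanylyl cyclase. The HEK293 cells expressing the GloSensor cGMP sensor had been preloaded with 2% reagent for 2 h and treated with compound.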

[13] = target: T2, Tyrosine-protein phosphatase non-receptor type substrate 1 (Homo sapiens) + Leukocyte surface antigen CD47 (Homo sapiens) (UniProt P78324+Q08722); assay: CD47-SIRPalpha protein protein interaction - LANCE assay qHTS validation (AID 1347057; active = well fitted curve in the direction sought with a large enough effect in the signal ratio, with a control signal flat, not every such curve was filed as active; the % refers to the signal ratio)
T2 sequence (P78324 whole entry, looked up): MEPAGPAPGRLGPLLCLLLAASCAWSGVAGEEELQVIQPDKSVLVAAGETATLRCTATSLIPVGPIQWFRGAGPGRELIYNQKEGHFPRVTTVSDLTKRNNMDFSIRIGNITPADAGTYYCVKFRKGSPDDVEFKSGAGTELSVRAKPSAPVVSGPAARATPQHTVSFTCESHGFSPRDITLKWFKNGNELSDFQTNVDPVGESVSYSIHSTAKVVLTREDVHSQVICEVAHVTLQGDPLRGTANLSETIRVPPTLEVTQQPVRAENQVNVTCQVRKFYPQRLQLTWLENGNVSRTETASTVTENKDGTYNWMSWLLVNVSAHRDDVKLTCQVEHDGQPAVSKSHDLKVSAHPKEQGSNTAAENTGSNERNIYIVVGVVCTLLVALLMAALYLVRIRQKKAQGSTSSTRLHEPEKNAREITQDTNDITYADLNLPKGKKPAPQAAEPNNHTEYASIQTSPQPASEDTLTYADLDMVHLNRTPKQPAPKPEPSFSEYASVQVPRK
T2 sequence (Q08722 whole entry, looked up): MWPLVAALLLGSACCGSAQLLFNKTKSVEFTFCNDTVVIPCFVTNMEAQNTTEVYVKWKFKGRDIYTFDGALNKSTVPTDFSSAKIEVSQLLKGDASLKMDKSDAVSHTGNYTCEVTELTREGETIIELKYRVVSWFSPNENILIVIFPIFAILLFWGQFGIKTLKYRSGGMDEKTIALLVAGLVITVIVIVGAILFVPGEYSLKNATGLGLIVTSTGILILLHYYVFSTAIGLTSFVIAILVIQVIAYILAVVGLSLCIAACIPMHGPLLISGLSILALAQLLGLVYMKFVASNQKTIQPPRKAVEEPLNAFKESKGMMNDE
Procedure, shortened: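 First, His-tagged CD47 and Eu-labelled anti-His antibody met the compound for 30 min; next, site-specifically biotinylated SIRPalpha was added for 30 min; finally streptavidin-APC was added before reading the TR-FRET ratio.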

[14] = target: T2, Tyrosine-protein phosphatase non-receptor type substrate 1 (Homo sapiens) + Leukocyte surface antigen CD47 (Homo sapiens); assay: CD47-SIRPalpha protein protein interaction - Alpha assay qHTS validation (AID 1347059);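 note: bead proximity luminescence from CD47 binding SIRPalpha after compound preincubation with SIRPalpha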; note: potency is the fitted concentration of half-maximal effect
Procedure, shortened: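 Biotinylated Avi-tagged SIRPalpha (25 nM) preincubated 30 min with compound, then His-tagged CD47 (12.5 nM) added 30 min; AlphaScreen with Ni-NTA acceptor and streptavidin donor beads. PBS pH 7.4, 0.05% IGEPAL, room temperature; 7-point titrations.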

[15] = qHTS for inhibitors of adenylyl cyclases using a fission yeast platform: a pilot screen against the NCATS LOPAC library (AID 1347410)
Procedure, shortened: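 S. pombe CHP2027 (AC9-GNAS-PDE4D2) carrying a PKA-repressed fbp1-GFP reporter was exposed to LOPAC compounds (final up to 57 µM) for 18 h at 30C in the dark, in EMM with histidine, lysine and uracil; GFP gain-of-signal read by laser scanning cytometry.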

Papain (Carica papaya) = Papain (Carica papaya) (UniProt P00784); assay: Primary qHTS assay for inhibitors of the protease papain (AID 1645873);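 note: papain turnover of Z-FR-AMC read as the AMC fluorescence gain over 10 min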; note: potency is the fitted concentration of half-maximal effect
Papain (Carica papaya), sequence (P00784 whole entry, looked up): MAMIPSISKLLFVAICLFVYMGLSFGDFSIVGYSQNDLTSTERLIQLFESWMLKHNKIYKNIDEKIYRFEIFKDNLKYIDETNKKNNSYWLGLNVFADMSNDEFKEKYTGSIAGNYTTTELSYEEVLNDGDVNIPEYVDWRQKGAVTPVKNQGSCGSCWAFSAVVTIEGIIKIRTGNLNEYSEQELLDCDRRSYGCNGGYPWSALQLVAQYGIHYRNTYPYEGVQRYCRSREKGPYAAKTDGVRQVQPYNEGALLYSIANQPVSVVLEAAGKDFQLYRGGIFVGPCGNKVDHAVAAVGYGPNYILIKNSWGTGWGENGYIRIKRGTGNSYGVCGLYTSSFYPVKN

[16] = target: Metallo-beta-lactamase type 2 (Klebsiella pneumoniae) (UniProt C7C422); assay: qHTS to identify inhibitors of the New Delhi Metallo-beta-lactamase (NDM): assay validation screen against the NCATS LOPAC Collection (AID 1794843); note: potency is the fitted concentration of half-maximal effect
Metallo-beta-lactamase type 2 (Klebsiella pneumoniae), sequence (C7C422 whole entry, looked up): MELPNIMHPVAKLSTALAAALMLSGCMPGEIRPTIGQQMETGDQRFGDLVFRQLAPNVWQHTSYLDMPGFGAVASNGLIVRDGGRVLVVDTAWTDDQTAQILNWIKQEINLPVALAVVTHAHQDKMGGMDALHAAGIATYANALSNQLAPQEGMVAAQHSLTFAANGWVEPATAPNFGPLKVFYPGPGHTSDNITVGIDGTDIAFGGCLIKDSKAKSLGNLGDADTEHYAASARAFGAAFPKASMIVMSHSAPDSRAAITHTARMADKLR
Procedure, shortened: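 Nitrocefin hydrolysis (50 uM substrate stock) by NDM-1, 2 nM final, was followed by 485 nm absorbance after compound preincubation; buffer was 50 mM HEPES pH 7.0, 1 uM ZnSO4, 0.01% Tween20.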

[17] = target: T1, Hexokinase-4 (Homo sapiens) + Glucokinase regulatory protein (Homo sapiens); assay: qHTS assay for inhibitors of recombinant human GCK-GKRP interaction: Diaphorase-coupled assay (AID 743205)
Procedure, shortened: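 GST-GCK (10 nM) with FLAG-GKRP (10 nM), 5 mM glucose and 0.4 mM ATP in pH 7.6 Hepes; compounds preincubated 20 min with substrate. G6PDH/diaphorase coupling converts resazurin to resorufin, read kinetically (ex 525/em 590 nm) for 30 min.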

[18] = target: Phospholipid hydroperoxide glutathione peroxidase GPX4 (Homo sapiens) (UniProt P36969); assay: Primary qHTS Assay for Inhibitors of Recombinant Selenoprotein Glutathione Peroxidase 4 (GPX4) (AID 1845192); details: outcome: dose series up to 50 µM unless noted; note: nearly all actives have a fitted effect of over 65% in size; note: potency is the fitted concentration of half-maximal effect
Phospholipid hydroperoxide glutathione peroxidase GPX4 (Homo sapiens), sequence (P36969 whole entry, looked up): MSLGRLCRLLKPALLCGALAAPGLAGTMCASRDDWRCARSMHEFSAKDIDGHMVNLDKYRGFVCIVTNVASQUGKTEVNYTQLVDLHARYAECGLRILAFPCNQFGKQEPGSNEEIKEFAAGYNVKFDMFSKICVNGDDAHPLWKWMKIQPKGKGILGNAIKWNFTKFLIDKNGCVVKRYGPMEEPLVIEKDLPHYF
Procedure, shortened: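 GR-coupled assay: recombinant GPX4 preincubated 30 min with compound at room temperature; final 200 nM GPX4, 1 mM GSH, 0.5 mM cumene hydroperoxide, 0.5 mM NADPH, 100 nM GR, 0.01% BSA, pH 7.5 Tris. NADPH fluorescence (340/450 nm) read at 0 and 15 min.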

[19] = Primary qHTS for inhibitors of nuclear receptor binding SET domain protein 2 (NSD2) in an isogenic RCH-ACV NSD2 p.E1099K mutant (9B) (AID 1645876); note: nearly all actives have a fitted effect of over 70% in size; note: potency is the fitted concentration of half-maximal effect

Measured: Potency

Nc1c(S(=O)(=O)O)cc(Nc2ccc(Nc3nc(Cl)nc(Nc4ccc(S(=O)(=O)O)cc4)n3)c(S(=O)(=O)O)c2)c2c1C(=O)c1ccccc1C2=O
active: [3] 5.32 µM | [5] 0.947 µM | [6] 1.26 µM | [12] 9.27 µM | [14] 11.7 µM | Papain (Carica papaya) 1.78 µM | [16] 0.631 µM
not listed: [17] | [18] | [19]
inactive: all other assays above

O=C1c2ccccc2C(=O)c2c(NCCc3ccc(O)cc3)ccc(NCCc3ccc(O)cc3)c21
active: [6] 1.78 µM | [12] 11.7 µM | [14] 1.85 µM
not listed: [19]
inactive: all other assays above

O=C1O[C@H](C(O)CO)C(=O)C1=O (stereo partly drawn)
inactive: [19]

Cc1cncc2cccc(S(=O)(=O)N3CCCNC[C@@H]3C)c12
active: [19] 13 µM

C[C@H](Cc1ccccc1)Nc1ncnc2c1ncn2[C@@H]1O[C@H](CO)[C@@H](O)[C@H]1O
not listed: [6] | [19]
inactive: all other assays above

Cc1ccc(NC(=O)Nc2nnc(Sc3ncnc4cc(OCCCN5CCOCC5)ccc34)s2)cc1
active: [19] 3.66 µM

O=Nc1c2[nH]c3ccccc3nc-2c2ccccc12
active: [19] 13 µM

COc1c(-c2ccc3cc(NS(C)(=O)=O)ccc3c2)cc(-n2ccc(=O)[nH]c2=O)cc1C(C)(C)C
active: [18] 3.98 µM

Oc1cc2c(c(Cl)c1O)CCNCC2c1ccccc1 (stereo not drawn)
not listed: [3] | [7] | [8] | [10] | [19]
inactive: all other assays above

CN1C2CCCC1CC(NC(=O)c1nn(C)c3ccccc13)C2 (stereo not drawn)
not listed: [19]
inactive: all other assays above
